Measurements as given in PubChem BioAssay (EPA / NIEHS).
The source made the active and inactive calls. How the source made its calls: active means hit-call score of the fitted dose curve at least 0.9, where 1 is the maximum; inactive means score below 0.9.

read-out: Cytochrome P450 2C19 (Homo sapiens) (UniProt P33261); assay: LTEA_HepaRG_CYP2C19: Life Technologies and Expression Analysis (LTEA) Assay for CYP2C19 using HepaRG (AID 2283482); conditions: mRNA level, 48 h; actives raise or lower the signal
Experimental: LTEA_HepaRG is a cell based, multiplexed-readout assay that uses HepaRG, a human liver cell line, with measurements taken at 48 hours after chemical dosing on a 96-well plate.LTEA_HepaRG_CYP2C19 is one of 102 assay component(s) measured in the LTEA HepaRG cell culture assay. It is a marker of NR mediated metabolism.Data from the assay component LTEA_HepaRG_CYP2C19 was analyzed into 1 endpoint. This assay endpoint, LTEA_HepaRG_CYP2C19, was analyzed with bidirectional fitting relative to DMSO as the negative control and baseline of activity. Using a type of inducible reporter, measures of mRNA induction for gain or loss-of-signal activity can be used to understand regulation of transcription factor activity. To generalize the intended target to other relatable targets, this assay endpoint is annotated to the cyp intended target family, where the subfamily is xenobiotic metabolism.
A total of 1060 chemcials from the ToxCast library were tested in eight-point concentration-response experiments. Cell culture and cytotoxicity assays were conducted at Thermo Fisher Scientific's Custom Services facility (Madison, WI). A single lot of human HepaRG cells (Thermo Fisher Scientific, Frederick, MD) was used for the cell culture experiments. 96-well format collagen type I coated plates of human HepaRG cells were prepared using established methods. Briefly, cryopreserved HepaRG cells were thawed, plated at a density of approximately 100,000 cells/well in HepaRG Thaw, Plate, and General Purpose media (HPRG770, Thermo Fisher Scientific), and incubated for 48 hours. 0.5% DMSO was selected as vehicle control to balance the requisite need of DMSO in HepaRG cultures to maintain differentiation (for example, baseline metabolism, proportions of hepatocytes vs. cholangiocytes), while enabling further hepatic receptor pathway activation (for example, PXR and CAR) in response to chemical exposure. 48 hours after plating, the culture medium was replaced with HepaRG Serum-Free Incudtion Media. Cells were exposed to each test chemical in duplicate and maintained in CO2 incubators for another 48 hours. Chemical plates were thawed to room temperature and 200x concentrations of treatment groups were prepared. 8-point conentration-reponse curves were made with the highest exposure at 100 uM, followed by half-log dilutions, all in 0.5% DMSO. Each test plate contained variouse controls, induction positive controls (1mM phenobarbital), cytotoxicity positive controls ([…] aflatoxin B1), vehicle controls (0.5% DMSO), and total lysis controls (0.5% DMSO). Cell morphology images were taken using an Essen IncuCyte FLR automated microscope, with six 96-well plates imaged in about 24 minutes. Images were captured and exported and JPEG files. Spent culture media was transfered to black-well plates for the LDH assay, and remaining media was sorted at -80 C for later use. Cells were treated with RLT buffer and frozen until shipped for gene expression analysis. Total RNA was isolated from the cell suspension in 75 uL of Buffer RLT (Qiagen, Germantown, MD 20874) by Quintiles/Expression Analysis (Durham, NC) using a custom isolation procedure. Total RNA from each plate well was transferred to a preamplification plate. Fluidigm's 96.96 Dynamic ArrayTM (Fluidigm, Amsterdam, the Netherlands) technology was used for gene expression analyses by quantitative reverse transcription polymerase chain reaction (qRT-PCR, performed by Quintiles/Expression Analysis, Durham, NC)89. Standard TaqManTM Assays (Applied Biosystems/ThermoFisher Scientific, Foster City, CA) were used to assess the expression of 93 genes selected based on their selectivity and sensitivity to important hepatic receptors known to be modulated by environmental chemicals; importance in human hepatocyte functionality; and hepatotoxicity. […]

Chain of Cytochrome P450 2C19 (Homo sapiens) (P33261 whole entry, looked up): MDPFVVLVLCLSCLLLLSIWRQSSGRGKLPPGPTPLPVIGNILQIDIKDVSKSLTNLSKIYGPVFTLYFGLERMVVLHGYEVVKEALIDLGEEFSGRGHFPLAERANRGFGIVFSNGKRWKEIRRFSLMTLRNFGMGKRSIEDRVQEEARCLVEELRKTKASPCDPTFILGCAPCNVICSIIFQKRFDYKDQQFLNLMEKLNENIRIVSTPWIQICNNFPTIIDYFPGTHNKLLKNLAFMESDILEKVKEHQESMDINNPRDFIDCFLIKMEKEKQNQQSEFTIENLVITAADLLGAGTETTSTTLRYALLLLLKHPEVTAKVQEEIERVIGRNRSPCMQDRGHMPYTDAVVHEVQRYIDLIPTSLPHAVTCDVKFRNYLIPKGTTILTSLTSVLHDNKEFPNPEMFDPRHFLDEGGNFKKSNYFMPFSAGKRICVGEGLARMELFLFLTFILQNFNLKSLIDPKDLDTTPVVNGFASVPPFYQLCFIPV

Row | Structure (SMILES) | outcome | AC50
1 | On1ccccc1=S | inactive | –
2 | CC(C)c1cccc(C(C)C)c1N1C(=O)c2ccc(O)cc2C1=O | – | 91.5 µM (active)
3 | CCNc1ccccc1 | inactive | –
4 | Cc1ccc(N)cc1O | inactive | –
5 | O=C1CCC(N2C(=O)c3ccccc3C2=O)C(=O)N1 (stereo not given) | inactive | –
6 | CC/C(=C\C(=N/O)C(N)=O)C(C)[N+](=O)[O-] (stereo not given) | inactive | –
7 | Cn1c(=O)cc(Oc2ccc(F)cc2F)c2cnc(NCC(C)(C)O)nc21 | – | 14.6 µM (active)
8 | COC(=O)c1c(Cl)c(Cl)c(C(=O)OC)c(Cl)c1Cl | inactive | –
9 | O=C(O)c1cc(N=Nc2ccc(S(=O)(=O)Nc3ccccn3)cc2)ccc1O | inactive | –
10 | CCCN(C1CCN(C(=O)C2CCNCC2)CC1)[C@@H]1CCc2ccc(OC)cc2C1 | – | 86.3 µM (active)
11 | CC1=CC(=O)CC(C)(C)C1 | inactive | –
12 | O=P(OC(CCl)CCl)(OC(CCl)CCl)OC(CCl)CCl | – | 84.9 µM (active)
13 | O=C(OC[C@H]1O[C@@H](OC(=O)c2cc(O)c(O)c(OC(=O)c3cc(O)c(O)c(O)c3)c2)[C@H](OC(=O)c2cc(O)c(O)c(OC(=O)c3cc(O)c(O)c(O)c3)c2)[C@@H](OC(=O)c2cc(O)c(O)c(OC(=O)c3cc(O)c(O)c(O)c3)c2)[C@@H]1OC(=O)c1cc(O)c(O)c(OC(=O)c2cc(O)c(O)c(O)c2)c1)c1cc(O)c(O)c(OC(=O)c2cc(O)c(O)c(O)c2)c1 | – | 15.2 µM (active)
14 | CNCc1ccc(NC(=O)c2c[nH]c3c2C(=O)CCC3)cc1 | inactive | –
15 | C[C@](N)(Cc1ccc(O)c(O)c1)C(=O)O | inactive | –
16 | CC(C)=CCCC(C)CCO (stereo not given) | inactive | –
17 | Nc1ccc(Nc2ccccc2)cc1 | inactive | –
18 | C=CCCCCCCCCC(=O)O | inactive | –
19 | CCCC(=O)OCC | inactive | –
20 | O=C(O)CCN(C1(C(=O)NO)CCCC1)S(=O)(=O)c1ccc(Oc2ccc(F)cc2)cc1 | inactive | –

Row | Structure (SMILES) | outcome | AC50
21 | CCCCCCCCO | inactive | –
22 | CC(C)CCCCCCOC(=O)c1ccc(C(=O)OCCCCCCC(C)C)c(C(=O)OCCCCCCC(C)C)c1 | inactive | –
23 | CCOCCO | inactive | –
24 | CC(C)CC(C)(O)C#CC(C)(O)CC(C)C (stereo not given) | – | 29.5 µM (active)
25 | CC(C)CCO | inactive | –
26 | CCCCC(CC)COC(=O)CCCCCCCCC(=O)OCC(CC)CCCC (stereo not given) | inactive | –
27 | CN(C)c1ccc(N=NS(=O)(=O)O)cc1 | inactive | –
28 | O=C(O)c1cccc(N(Cc2cccnc2)c2ccc(OC(F)F)c(OC(F)F)c2)c1 | inactive | –
29 | CC(=O)OCCC(C)C | inactive | –
30 | CC(O)CN(CCN(CC(C)O)CC(C)O)CC(C)O (stereo not given) | inactive | –
31 | CC(C)=CCCC(C)=CC=O | inactive | –
32 | CC[C@H]1OC(=O)[C@H](C)[C@@H](O[C@H]2C[C@@](C)(OC)[C@@H](O)[C@H](C)O2)[C@H](C)[C@@H](O[C@@H]2O[C@H](C)C[C@H](N(C)C)[C@H]2O)[C@](C)(O)C[C@@H](C)C(=O)[C@H](C)[C@@H](O)[C@]1(C)O | inactive | –
33 | COC(=O)CC(=O)OC | – | 3.31 µM (active)
34 | CC(C)CCCCCCCOC(=O)CCCCC(=O)OCCCCCCCC(C)C | inactive | –
35 | CC[C@H]1CC[C@H](NCc2cc3c(cc2OC)[C@H]2C[C@H]2C(=O)N3C)[C@H](c2ccccc2)N1 | – | 10.8 µM (active)
36 | CCOCCOCCOCCO | inactive | –
37 | CNS(=O)(=O)c1cc(C(=O)N2CCC(CCN3C4CCC3CC(n3c(C)nc5ccccc53)C4)(c3cccc(F)c3)CC2)c(Cl)cc1F (stereo not given) | – | 50 µM (active)
38 | COCCOCCOCCOC | inactive | –
39 | Nc1cccc(N)c1 | inactive | –
40 | CCOC(=O)CC(CC(=O)OCC)(OC(C)=O)C(=O)OCC | inactive | –
